Screening results from PubChem.
VP16 counter: VP16 counterscreen qHTS for inhibitors of ROR gamma transcriptional activity; Drosophila S2 Gal4-VP16 UAS-luciferase, luminescence, 20 h; Potency, µM (highest dose often 53.6 µM), hits mostly inhibitors; 310,000 tested, 3.5% active; AID 2546, 2010;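 note: Gal4-VP16 expression switched on by copper sulfate through the metallothionein promoter; nearly all actives have a fitted effect of over 50% in size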
RORg inh: qHTS for inhibitors of ROR gamma transcriptional activity; Drosophila S2 Gal4-RORgamma UAS-luciferase reporter, 20 h; Potency, µM (top dose mostly 53.6 µM), hits mostly inhibitors; 310,000 tested, 5.4% active; AID 2551, 2010; note: nearly all actives have a fitted effect of over 60% in size
Target sequence (P51450 whole entry, looked up, the tested form may be a part): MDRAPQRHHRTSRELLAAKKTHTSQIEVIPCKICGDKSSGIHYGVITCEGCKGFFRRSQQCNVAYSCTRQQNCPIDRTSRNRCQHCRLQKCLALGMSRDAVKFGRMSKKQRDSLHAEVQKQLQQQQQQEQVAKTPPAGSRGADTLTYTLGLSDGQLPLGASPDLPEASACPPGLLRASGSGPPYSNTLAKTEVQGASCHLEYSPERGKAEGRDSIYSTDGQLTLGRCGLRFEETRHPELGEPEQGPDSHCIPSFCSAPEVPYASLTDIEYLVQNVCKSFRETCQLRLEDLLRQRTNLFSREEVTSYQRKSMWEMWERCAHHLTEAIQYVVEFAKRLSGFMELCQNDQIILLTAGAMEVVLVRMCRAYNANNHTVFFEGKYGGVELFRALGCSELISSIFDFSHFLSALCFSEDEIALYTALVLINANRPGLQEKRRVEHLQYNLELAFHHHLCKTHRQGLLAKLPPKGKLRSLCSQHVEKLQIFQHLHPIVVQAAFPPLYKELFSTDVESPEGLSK
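In this cell-based reporter format, copper sulfate (700 uM final) drives Gal4–ROR gamma fusion expression from a metallothionein promoter in Drosophila Schneider cells; compounds preincubated 1 hr, reporter read after 20 hr at ambient temperature.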
SW480 rereplic: A quantitative high throughput screen for small molecules that induce DNA re-replication in SW480 colon adenocarcinoma cells; Potency, µM (doses to about 46.1 µM), most hits filed as activators; AID 624297, 2012; SW480 DNA re-replication, Hoechst DNA content imaging, 48 h; 340,000 tested, 1.8% active; note: nearly all actives have a fitted effect of over 55% in size
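SW480 cells exposed to compounds for 48 hr at 37 C, 5% CO2, then Hoechst-stained 40 min. Nuclear DNA content imaged by fluorescence scanning (405 nm excitation, 500-530 nm emission); re-replication scored as increased high-intensity nuclei.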
MCF10A rereplic: A quantitative high throughput screen for small molecules that induce DNA re-replication in MCF 10a normal breast cells; 350,000 tested, 2.9% active; Potency, µM (highest dose often 46.1 µM), actives largely listed as activators; MCF 10A DNA re-replication, Hoechst nuclear intensity, 48 h; note: nearly all actives have a fitted effect of over 50% in size
ELG1 DNA repair: qHTS screen for small molecules that inhibit ELG1-dependent DNA repair in human embryonic kidney (HEK293T) cells expressing luciferase-tagged ELG1; HEK293T ELG1-luciferase reporter, luminescence, 16 h; DNA damage induced by 5-fluorouridine; Potency, µM (highest dose often 46.1 µM), hits mostly inhibitors; 330,000 tested, 2.3% active; AID 504467, 2011; note: nearly all actives have a fitted effect of over 55% in size
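Cells (2,000 per well) received 5-fluorouridine plus test compound or DMSO and were incubated 16 hr at 37 °C, 5% CO2. Luciferase activity was read by luminescence 30 min after ONE-Glo addition; signal suppression marked inhibition of damage-induced ELG1 function.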
Large screens that a line does not name were inactive. Compounds with a hit are over-represented: about 10% of the library has one in this group of screens. Calls come from the whole dose curve; as a rule, active = well fitted curve in the direction sought with a large enough effect; inconclusive = small, poorly fitted or top-dose-only effect, or another doubt; inactive = no such curve, though single readings can be large; an effect the other way counts as inactive or inconclusive.

COC(=O)/C=C\CCc1coc(/C=C\CNC(=O)OC)n1	none (no result: SW480 rereplic, MCF10A rereplic, ELG1 DNA repair)
NCCCCc1ccc2ccc3cccc4ccc1c2c34	MCF10A rereplic inconclusive (no result: VP16 counter, RORg inh)
Cc1cc(C)cc(NC(=S)NCC2CCCO2)c1 (centres undefined)	VP16 counter 35µM, RORg inh 11µM
CN1CCN(NC(=O)c2cc(-c3ccc(Cl)s3)nc3ccccc23)CC1	SW480 rereplic 16µM, MCF10A rereplic 15µM, ELG1 DNA repair inconclusive
O=C(NC1CC1)C1=C[C@@H](c2c[nH]c3ccccc23)C[C@@H](OCc2ccc(CO)cc2)O1	none
COc1ccc(CNS(=O)(=O)c2ccc3c(c2)CC(C)N3C(=O)C2CC2)cc1 (centres undefined)	VP16 counter 18µM, RORg inh inconclusive
COC(=O)c1ccc(-n2c(C)cc(-c3csc(NC(=O)c4ccc(S(=O)(=O)N(C)C)cc4)n3)c2C)cc1	ELG1 DNA repair 13µM
COc1ccc(CCNc2oc(COc3ccccc3F)nc2C#N)cc1OC	RORg inh inconclusive, ELG1 DNA repair 23.1µM
CCSc1nnc(-c2cccc(S(=O)(=O)N(CC)CC)c2)n1Cc1ccccc1	MCF10A rereplic inconclusive, ELG1 DNA repair 23.1µM
Cc1ccc(-n2c(SCC(=O)N/N=C/c3c(C)nn(-c4ccccc4)c3C)nc3ccccc3c2=O)cc1	ELG1 DNA repair 23µM
CO[C@@H]1COC(=O)[C@H](C)NC(=O)[C@@H](C)COC(=O)[C@H](C)NC(=O)C/C=C\[C@H]1C	none (no result: SW480 rereplic, MCF10A rereplic, ELG1 DNA repair)
CC(C)C(=O)NC(c1cccc([N+](=O)[O-])c1)c1ccc2cccnc2c1O (centres undefined)	VP16 counter 2.5µM, RORg inh 2.8µM, MCF10A rereplic inconclusive, ELG1 DNA repair inconclusive
CCOC(=O)/C(=N/Nc1ccc(Cl)cc1)Sc1nnnn1-c1ccc(C)cc1	VP16 counter inconclusive, RORg inh 6.31µM
Cc1cc2oc3c(c(=O)c2cc1C)C(c1cccc(Br)c1)N(Cc1ccco1)C3=O (centres undefined)	MCF10A rereplic 10µM, ELG1 DNA repair 0.63µM
O=C1c2cccc3c([N+](=O)[O-])ccc(c23)C(=O)N1CCc1ccccn1	SW480 rereplic inconclusive
COC(=O)c1ccc(CN(c2ccc(C(=O)O)c(O)c2)S(=O)(=O)c2ccc(Cl)c([N+](=O)[O-])c2)cc1	MCF10A rereplic 3.7µM
Nc1c(C(=O)CSc2nccn2-c2cccc(F)c2)c(=O)[nH]c(=O)n1C1CC1	none (no result: VP16 counter, RORg inh)
O=C(NC(=S)NNC(=O)c1ccco1)c1ccc(F)cc1	VP16 counter inconclusive, RORg inh 11.2µM
COc1ccccc1CN(C)C(=O)c1ccc(S(=O)(=O)Nc2c(C)n(C)n(-c3ccccc3)c2=O)cc1	ELG1 DNA repair inconclusive (no result: VP16 counter, RORg inh)
COC(=O)C1CCN(CC(=O)Nc2ccc(OC)c(Cl)c2)CC1	none
O=C(c1ccc(-c2ccc([N+](=O)[O-])cc2)o1)N1CCCC(C(F)(F)F)C1 (centres undefined)	none (no result: VP16 counter, RORg inh)
Cc1cc(C)cc(Oc2ccccc2CO)c1	none (no result: SW480 rereplic, MCF10A rereplic)
Cc1ccc(NC(=S)N/N=C/c2c(Cl)cccc2Cl)c(C)c1	VP16 counter 0.89µM, RORg inh 0.79µM, SW480 rereplic 1.3µM, MCF10A rereplic 1.5µM, ELG1 DNA repair inconclusive
COc1ccc(Cl)cc1N1C(=O)/C(=C\c2sccc2C)N=C1SCC(=O)NC1CC1	RORg inh inconclusive, ELG1 DNA repair 16.4µM
COc1ccc([C@@H]2[C@@H](O)[C@H](O)[C@@H](C)N2C)cc1OC	none (no result: SW480 rereplic, MCF10A rereplic, ELG1 DNA repair)
COc1c(C)cc(C(=O)C2CCCN(C(=O)c3ccc4[nH]ccc4c3)C2)cc1C (centres undefined)	ELG1 DNA repair inconclusive
O=[N+]([O-])c1cc(-c2n(-c3ccccn3)c3ccccc3[n+]2-c2ccccn2)ccc1Cl	ELG1 DNA repair 18µM
CCCNC(=O)NC(=O)CSc1nc2cc(C(=O)OC)ccc2c(=O)n1-c1ccccc1	VP16 counter inconclusive, ELG1 DNA repair inconclusive
Cc1ccc(S(=O)(=O)NCCC(=O)Nc2ccc(Cl)c(Cl)c2)cc1	VP16 counter inconclusive, MCF10A rereplic inconclusive
CCOc1ccc(C(c2c(NC(=O)c3ccco3)sc(C)c2C)N2CCOCC2)cc1 (centres undefined)	MCF10A rereplic 21µM (no result: VP16 counter, RORg inh)
Cc1ccc(C(=O)Nc2nccs2)cc1S(=O)(=O)N1CCCCC1	VP16 counter inconclusive, RORg inh 14.1µM
CCN(CC)C(=O)c1ccc2nc3ccccc3nc2c1	SW480 rereplic 5.2µM, MCF10A rereplic inconclusive, ELG1 DNA repair inconclusive
C=C(C)Cn1c(SCC)nc2ccccc2c1=O	MCF10A rereplic inconclusive, ELG1 DNA repair inconclusive
COCCNC(=O)Cn1nc(-c2ccc(C)cc2)c2ccccc2c1=O	none
CCOC(=O)c1cccc(-n2c(C)nc3ccccc3c2=O)c1	none
Cc1cc(NC(=O)Nc2ccccc2F)ccc1Br	VP16 counter inconclusive, SW480 rereplic inconclusive, MCF10A rereplic 18µM, ELG1 DNA repair inconclusive
CN(C)c1ccc(/C=C2\Oc3ccc(C#Cc4cccc(N)c4)cc3C2=O)cc1	SW480 rereplic 5.2µM, MCF10A rereplic 4.6µM (no result: VP16 counter, RORg inh)
Cc1ccc(CNCc2cc3c(C(C)(C)C)nn(-c4ccccc4)c3[nH]c2=O)cc1	VP16 counter 13µM, RORg inh inconclusive, SW480 rereplic inconclusive, MCF10A rereplic inconclusive
CCCn1c(=S)[nH]c2sc3c(c2c1=O)CCCC3	VP16 counter 0.89µM, RORg inh 0.28µM, SW480 rereplic inconclusive
NCCOc1cnn(-c2ccccc2Cl)c(=O)c1Cl	none
COc1cccc(NC(=O)COC(=O)c2cc(S(=O)(=O)N3CCOCC3)ccc2C)c1	ELG1 DNA repair 16µM
CO/N=C/c1ccc(N2CCN(C(=O)c3ccc(F)cc3)CC2)c([N+](=O)[O-])c1	VP16 counter 8.9µM, RORg inh inconclusive, ELG1 DNA repair inconclusive
CCN(CC)C(=O)CSc1nc2sc3c(c2c(=O)n1CCCOC)CCC3	MCF10A rereplic inconclusive
Cn1cccc1C(=O)N1CCC[C@@]2(CCN(C(c3ccccc3)c3ccccc3)C2)C1	none (no result: SW480 rereplic, MCF10A rereplic, ELG1 DNA repair)
Cc1cc(C)cc(Nc2ncc3c(n2)CCCC3=O)c1	VP16 counter 11µM, RORg inh 11µM, ELG1 DNA repair inconclusive
OCC1(CO)COC(C(Cl)(Cl)Cl)OC1	none (no result: ELG1 DNA repair)
O=C(/C=C/c1cccc(Br)c1)NCc1ccncc1	none
COc1ccccc1-c1nnc(NC(=O)C2=COCCO2)o1	VP16 counter 2.8µM, RORg inh 2.2µM, ELG1 DNA repair inconclusive (no result: SW480 rereplic)
C[C@H](CCCC/C=C/C(=O)O)O[C@@H]1O[C@@H](C)[C@H](O)C[C@H]1O	none (no result: VP16 counter, RORg inh)
CCCC(=O)Nc1nnc(S(=O)(=O)N(CC)c2ccc(OC)cc2)s1	none
Clc1cccc(-c2nnc(SCc3nc4ccccc4[nH]3)n2Cc2ccco2)c1	MCF10A rereplic inconclusive
